In all, about 33,000 sequences were measured (“E-score (-0.5 to 0.5)”: median about -0.0014, highest 2% from about 0.25 on). This excerpt belongs to a sample that is enriched for the highest values.

In the assay the target is T1, Cad1 (UniProt P24813).
T1 sequence: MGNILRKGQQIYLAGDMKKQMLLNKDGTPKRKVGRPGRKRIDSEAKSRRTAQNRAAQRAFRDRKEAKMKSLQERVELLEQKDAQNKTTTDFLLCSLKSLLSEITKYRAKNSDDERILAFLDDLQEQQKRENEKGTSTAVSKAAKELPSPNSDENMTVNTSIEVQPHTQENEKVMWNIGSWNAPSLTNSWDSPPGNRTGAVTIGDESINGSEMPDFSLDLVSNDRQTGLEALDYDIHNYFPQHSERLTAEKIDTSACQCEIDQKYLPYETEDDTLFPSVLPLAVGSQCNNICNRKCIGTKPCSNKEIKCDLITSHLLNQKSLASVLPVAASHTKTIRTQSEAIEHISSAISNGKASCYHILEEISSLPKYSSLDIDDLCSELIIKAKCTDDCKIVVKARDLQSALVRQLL
The assay can be described thus: PBM E-score (8-mer binding enrichment) (E-score (-0.5 to 0.5)); higher = stronger / more preferred TF binding. As to conditions: protein concentration: 100 nM; construct: GST-full length. How it is done: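 Universal 'all 10-mer' protein binding microarrays (Agilent AMADID 015681) probed with GST-tagged S. cerevisiae TFs (full-length or DBD) made by in vitro transcription/translation (PURExpress), about 100-200 nM. Bound TF was detected with fluorescent anti-GST. Each ungapped 8-mer (which stands for itself and its reverse complement) is scored by the PBM enrichment score (E-score), a modified Wilcoxon-Mann-Whitney statistic from -0.5 to +0.5, computed with the Universal PBM Analysis Suite. Scale: above 0.35 generally sequence-specific binding.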
Turning to ACTAAAAT, the “PBM E-score” value is 0.255. On to ATAACAAT, for which the “PBM E-score” value is 0.0624.

Consider CATTGAGA, for which the “PBM E-score” value was -0.109. Turning to ATTACTCA, the “PBM E-score” value was found to be 0.325. For CAATTTAA the value was 0.156; for GCGCACCA, 0.134. As for CTTTGTAA, the figure is 0.333; as for AAGTCGAT, 0.0428; as for ACAATTAT, 0.267. As for AGCTCACG, the “PBM E-score” value is -0.0493.

Turning to ACATAACC, the “PBM E-score” value turned out to be -0.0477.

In the case of AACGGATA, the “PBM E-score” value was determined as 0.252. Consider GCGGAGAC, for which the “PBM E-score” value was 0.267.

With AGTGTCTG, the “PBM E-score” value amounted to 0.15. In the case of AAACTTAC, the “PBM E-score” value is 0.0226. Consider ACAAACAA, for which the “PBM E-score” value was 0.176.

Take CTGTAGCC: the “PBM E-score” value came out at -0.0863. As to CCCGCGCC, the “PBM E-score” value came out at -0.118. For AAGCTGAT the value was 0.216; for AATCTCAT, 0.0796; for CGTCGACC, 0.118. Regarding TAACCCGA, the “PBM E-score” value was -0.00699. For ATTATAAT the value was 0.227; for CCTAATAC, 0.013.

With CTTACAAA, the “PBM E-score” value was 0.372. GCGCGCGC: the “PBM E-score” value turned out to be 0.417. As for AATATCCA, the “PBM E-score” value amounted to 0.0727. As to TCCGCGGA, the “PBM E-score” value came out at 0.311. Take ATGAGTAG: the “PBM E-score” value is 0.0743. Regarding CCCAGCGG, the “PBM E-score” value turned out to be -0.264. Take GTCCGGAC: the “PBM E-score” value is 0.319. For AGCTTACC, the “PBM E-score” value came out at -0.0175.

Take CGTCAGGC: the “PBM E-score” value was found to be -0.125. With GCCCACAA, the “PBM E-score” value was -0.153.

Turning to ACGCCTAT, the “PBM E-score” value is -0.161. Consider ACACGAAT, for which the “PBM E-score” value was determined as 0.0874.

Consider CGGAAAAC, for which the “PBM E-score” value is 0.221. Take CCGCTTAC: the “PBM E-score” value was 0.184. CTGAAGAA: the “PBM E-score” value was determined as -0.18. For CATAATGA the value was 0.0454; for AACACGTG, 0.217.

For AATATATG, the “PBM E-score” value came to 0.236. As to TGCGTGAA, the “PBM E-score” value was 0.0712.

Turning to CAAATGGA, the “PBM E-score” value turned out to be 0.0716. For CCAAATTA, the “PBM E-score” value was 0.107. As for CTACCTGA, the “PBM E-score” value stood at -0.0406. In the case of TCTGAACA, the “PBM E-score” value worked out at 0.184. In the case of GCATATGA, the “PBM E-score” value was 0.118. On to GACTAATA, for which the “PBM E-score” value was found to be 0.372. GACTAAGA: the “PBM E-score” value was 0.0179. For ATGAGCCA the value was 0.107. For CCAAATAC, the “PBM E-score” value was 0.013. As for AGCAATCC, the “PBM E-score” value is -0.214. On to TGAACTAA, for which the “PBM E-score” value was determined as -0.063. Consider GTACTAAA, for which the “PBM E-score” value came out at 0.054. Consider GTGGACTA, for which the “PBM E-score” value was 0.144. Regarding ATCTTACC, the “PBM E-score” value is 0.0255.

Take CTAGCCCC: the “PBM E-score” value amounted to -0.0928.

TACGAAAA: the “PBM E-score” value is 0.0721. Consider GGCGACAC, for which the “PBM E-score” value is 0.0142. As for GCAAGGCC, the figure is 0.0338; as for ATAATTGG, -0.0135; as for CGGAGTAA, 0.109. As for ACGGCGTA, the figure is 0.0105. For CTATGATA the value was 0.0824; for CCTTATAG, -0.219; for ATGAACGA, 0.111.

Regarding ATATTACG, the “PBM E-score” value is 0.24. For ATCAATCA the value was 0.13; for GAGTGGGC, -0.294. Take AGGACACC: the “PBM E-score” value is 0.00026.

AAAAAAAC: the “PBM E-score” value came out at 0.121.

On to AAAATTCT, for which the “PBM E-score” value worked out at -0.00425. With ATTATCAA, the “PBM E-score” value was found to be 0.297. On to GGTCGCGA, for which the “PBM E-score” value turned out to be 0.273.

As for AGAGAGGC, the “PBM E-score” value is -0.297. On to AATTAGAT, for which the “PBM E-score” value was determined as 0.252. As for AACAGCGC, the figure is 0.0746; as for ATGATATA, -0.027; as for AAATATTC, 0.249. In the case of CTCGCTGA, the “PBM E-score” value was 0.0202.

Regarding ACAGCACG, the “PBM E-score” value was found to be -0.0152.

Consider ATTATCGA, for which the “PBM E-score” value is 0.107. Take ACGCGCGA: the “PBM E-score” value was 0.139. For CTTAAGCC the value was 0.00617; for CCTAATAA, 0.0868.

The values above are taken from the supplement of paper PMC3334620.
